This note sets out measurements from PubChem BioAssay.

Activity calls are given as the source filed them.

A short description of test [1]: binders of probe aFSTL3 on microarray, primary screen, stem cell growth factor project, biochemical, small-molecule microarray, fluorescence 635/667 (AID 1064).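 Further: measures binding of the biotinylated anti-FSTL3 antibody to printed compounds.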 To be noted: higher = more signal.
Test [2] in a line: binders from COS7 lysate, DM2A8 probe, primary screen, torsin A project, cell lysate, small-molecule microarray, fluorescence 635/667 (AID 1065). The note with it: higher = more signal, COS7 lysate expressing mutant human TOR1A.
A short description of test [3]: binders of probe aFGF2 on microarray, primary screen, stem cell growth factor project, biochemical, small-molecule microarray, fluorescence 635/667 (AID 1067).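 Further: measures binding of biotinylated aFGF2 protein to printed compounds on slides; z-score merges feature fluorescence and signal-to-noise across triplicate slides.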 The note with it: higher = more signal.
The nature of test [4]: binders of probe aFGF10 on microarray, primary screen, stem cell growth factor project, biochemical, small-molecule microarray, fluorescence 635/667 (AID 1071).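 Further: score merges 667 nm spot intensity and signal to noise from triplicate slides.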 The note with it: higher = more signal.
Test [5] concerns the target Neurogenic locus notch homolog protein 2 (Homo sapiens) (UniProt Q04721). Briefly: Notch2 binders on small-molecule microarrays, primary screen, biochemical, small-molecule microarray, 635 nm fluorescence, stem cell growth factors (AID 1073). The note with it: Notch2 binding, higher = more signal.
Test [6] deals with Pro-neuregulin-1, membrane-bound isoform (Homo sapiens) (UniProt Q02297). Briefly: NRG1 binders on small-molecule microarrays, primary screen, psychiatric disease protein project, biochemical, small-molecule microarray, fluorescence 635/667 (AID 1075).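 Further: score combines 667 nm spot fluorescence with signal to noise.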 The note with it: NRG1 binding, 635 nm fluorescence, higher = more signal.
Test [7] has as its system Neuregulin-1 EGF-like domain. Briefly: binders of neuregulin-1 EGF-like domain, primary screen, biochemical, small-molecule microarray, 635 nm fluorescence (AID 1081).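 Further: binding of the protein to compounds printed on small-molecule microarray slides.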 The note with it: small-molecule microarray binding, higher = more signal.
Test [8] can be described thus: FRG1 promoter luciferase signal modulators, primary screen, FRG1 inhibition for FSHD, cell-based, C2C12 myotubes, firefly/Renilla luciferase, luminescence (AID 1084). The note with it: higher = more signal, called active from +8 up or from −8 down.
A short description of test [9]: binders of probe aFST on microarray, primary screen, stem cell growth factor project, biochemical, small-molecule microarray, fluorescence 635/667 (AID 1086).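 Further: score merges 667 nm fluorescence with signal-to-noise of each printed compound spot.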 The note with it: higher = more signal.
A short description of test [10]: binders of probe aHhip on microarray, primary screen, stem cell growth factor project, biochemical, small-molecule microarray, fluorescence 635/667 (AID 1087).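 Further: score merges spot fluorescence at 667nm with spot signal to noise ratio.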 The note with it: higher = more signal.
For test [11], the system named is PRMT1 (protein arginine N-methyltransferase 1). Put plainly: PRMT1 binders on small-molecule microarrays, primary screen, biochemical, small-molecule microarray, 635 nm fluorescence (AID 1088).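 Further: binding of Prmt1 protein to compounds spotted on small-molecule microarray slides.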 To be noted: small-molecule microarray binding, higher = more signal.
Test [12] can be described thus: yeast growth modulation, basal conditions, primary screen, YJM789 clinical isolate, OD600, 24 h (AID 1089).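 Further: growth of clinical yeast isolate S. cerevisiae YJM 789 seeded 1000 cells per well; test concentration not given here.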 To be noted: S. cerevisiae YJM789 growth, higher = more signal, called active from +8 up or from −8 down.
Test [13] can be described thus: fission yeast growth modulation, primary screen, strain 972, OD600, 24 h, no modulator (AID 1090).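 Further: basal condition with compound alone and no growth modifier present; test concentration not given here.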 The note with it: S. pombe 972 growth, higher = more signal, called active from +8 up or from −8 down.
The nature of test [14]: S. cerevisiae growth modulation with rapamycin, primary screen, strain BY4716, OD600, 96 h (AID 1091). Further: test concentration not given here. To be noted: higher = more signal, called active from +8 up or from −8 down.
For test [15], the target named is Torsin-1A-interacting protein 2 (Homo sapiens) (UniProt Q8NFQ8). Briefly: LULL1 binders on small-molecule microarray, primary screen, cell lysate, human LULL1 lysate, 635/667 nm fluorescence (AID 1092).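 Further: probe is lysate of COS7 cells overexpressing human LULL1; score merges per-feature 667 nm fluorescence with signal-to-noise.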 To be noted: hLULL1 lysate binding, 635 nm fluorescence, higher = more signal.
A short description of test [16]: E. coli growth modulation, two-sided OD650, primary screen, E. coli filamentation project, strain DRC41, 24 h (AID 1093).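 Further: MC1000 strain lacking acrAB efflux and sulA so SOS filamentation is blocked; test concentration not given here.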 To be noted: OD650, 24 h, higher = more signal, called active from +8 up or from −8 down.
Test [17] in a line: small-molecule microarray binders of probe aLefty2, primary screen, biochemical, biotinylated probe, 635/667 nm fluorescence (AID 1094).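 Further: score merges spot fluorescence near 667 nm with spot signal-to-noise ratio.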 To be noted: higher = more signal.
Test [18] has as its system Noggin (protein binding on small-molecule microarray). Briefly: Noggin binders on small-molecule microarray, primary screen, biochemical, 635/667 nm fluorescence (AID 1095).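 Further: score merges 667 nm feature fluorescence with signal to noise over triplicate slides.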 The note with it: 635 nm fluorescence, higher = more signal.
For test [19], the target named is Neurogenic locus notch homolog protein 3 (Homo sapiens) (UniProt Q9UM47). Briefly: NOTCH3 binders on small-molecule microarray, primary screen, biochemical, 635/667 nm fluorescence (AID 1096). To be noted: NOTCH3 binding, 635 nm fluorescence, higher = more signal.
The nature of test [20]: small-molecule microarray binders of probe aEGFR, primary screen, biochemical, biotinylated probe, 635/667 nm fluorescence (AID 1097).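 Further: probe is a biotinylated anti-EGFR antibody binding compounds printed on slides; score combines fluorescence near 667 nm and signal to noise of each spot.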 To be noted: higher = more signal.

Torsin-1A-interacting protein 2 (Homo sapiens), sequence (Q8NFQ8 whole entry, looked up): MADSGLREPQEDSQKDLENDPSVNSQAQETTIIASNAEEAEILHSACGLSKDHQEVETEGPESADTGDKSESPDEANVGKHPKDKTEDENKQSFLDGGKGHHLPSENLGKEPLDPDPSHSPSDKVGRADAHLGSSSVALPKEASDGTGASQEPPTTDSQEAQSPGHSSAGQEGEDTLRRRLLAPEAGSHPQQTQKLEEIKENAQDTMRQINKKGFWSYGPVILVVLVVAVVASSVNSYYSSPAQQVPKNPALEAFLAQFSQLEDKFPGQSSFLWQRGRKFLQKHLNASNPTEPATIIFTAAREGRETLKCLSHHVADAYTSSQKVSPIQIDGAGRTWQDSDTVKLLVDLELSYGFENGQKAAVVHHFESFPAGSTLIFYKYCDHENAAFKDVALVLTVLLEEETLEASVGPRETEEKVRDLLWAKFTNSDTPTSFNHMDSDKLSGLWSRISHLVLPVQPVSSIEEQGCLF
Neurogenic locus notch homolog protein 2 (Homo sapiens), sequence (Q04721 whole entry, looked up, canonical isoform): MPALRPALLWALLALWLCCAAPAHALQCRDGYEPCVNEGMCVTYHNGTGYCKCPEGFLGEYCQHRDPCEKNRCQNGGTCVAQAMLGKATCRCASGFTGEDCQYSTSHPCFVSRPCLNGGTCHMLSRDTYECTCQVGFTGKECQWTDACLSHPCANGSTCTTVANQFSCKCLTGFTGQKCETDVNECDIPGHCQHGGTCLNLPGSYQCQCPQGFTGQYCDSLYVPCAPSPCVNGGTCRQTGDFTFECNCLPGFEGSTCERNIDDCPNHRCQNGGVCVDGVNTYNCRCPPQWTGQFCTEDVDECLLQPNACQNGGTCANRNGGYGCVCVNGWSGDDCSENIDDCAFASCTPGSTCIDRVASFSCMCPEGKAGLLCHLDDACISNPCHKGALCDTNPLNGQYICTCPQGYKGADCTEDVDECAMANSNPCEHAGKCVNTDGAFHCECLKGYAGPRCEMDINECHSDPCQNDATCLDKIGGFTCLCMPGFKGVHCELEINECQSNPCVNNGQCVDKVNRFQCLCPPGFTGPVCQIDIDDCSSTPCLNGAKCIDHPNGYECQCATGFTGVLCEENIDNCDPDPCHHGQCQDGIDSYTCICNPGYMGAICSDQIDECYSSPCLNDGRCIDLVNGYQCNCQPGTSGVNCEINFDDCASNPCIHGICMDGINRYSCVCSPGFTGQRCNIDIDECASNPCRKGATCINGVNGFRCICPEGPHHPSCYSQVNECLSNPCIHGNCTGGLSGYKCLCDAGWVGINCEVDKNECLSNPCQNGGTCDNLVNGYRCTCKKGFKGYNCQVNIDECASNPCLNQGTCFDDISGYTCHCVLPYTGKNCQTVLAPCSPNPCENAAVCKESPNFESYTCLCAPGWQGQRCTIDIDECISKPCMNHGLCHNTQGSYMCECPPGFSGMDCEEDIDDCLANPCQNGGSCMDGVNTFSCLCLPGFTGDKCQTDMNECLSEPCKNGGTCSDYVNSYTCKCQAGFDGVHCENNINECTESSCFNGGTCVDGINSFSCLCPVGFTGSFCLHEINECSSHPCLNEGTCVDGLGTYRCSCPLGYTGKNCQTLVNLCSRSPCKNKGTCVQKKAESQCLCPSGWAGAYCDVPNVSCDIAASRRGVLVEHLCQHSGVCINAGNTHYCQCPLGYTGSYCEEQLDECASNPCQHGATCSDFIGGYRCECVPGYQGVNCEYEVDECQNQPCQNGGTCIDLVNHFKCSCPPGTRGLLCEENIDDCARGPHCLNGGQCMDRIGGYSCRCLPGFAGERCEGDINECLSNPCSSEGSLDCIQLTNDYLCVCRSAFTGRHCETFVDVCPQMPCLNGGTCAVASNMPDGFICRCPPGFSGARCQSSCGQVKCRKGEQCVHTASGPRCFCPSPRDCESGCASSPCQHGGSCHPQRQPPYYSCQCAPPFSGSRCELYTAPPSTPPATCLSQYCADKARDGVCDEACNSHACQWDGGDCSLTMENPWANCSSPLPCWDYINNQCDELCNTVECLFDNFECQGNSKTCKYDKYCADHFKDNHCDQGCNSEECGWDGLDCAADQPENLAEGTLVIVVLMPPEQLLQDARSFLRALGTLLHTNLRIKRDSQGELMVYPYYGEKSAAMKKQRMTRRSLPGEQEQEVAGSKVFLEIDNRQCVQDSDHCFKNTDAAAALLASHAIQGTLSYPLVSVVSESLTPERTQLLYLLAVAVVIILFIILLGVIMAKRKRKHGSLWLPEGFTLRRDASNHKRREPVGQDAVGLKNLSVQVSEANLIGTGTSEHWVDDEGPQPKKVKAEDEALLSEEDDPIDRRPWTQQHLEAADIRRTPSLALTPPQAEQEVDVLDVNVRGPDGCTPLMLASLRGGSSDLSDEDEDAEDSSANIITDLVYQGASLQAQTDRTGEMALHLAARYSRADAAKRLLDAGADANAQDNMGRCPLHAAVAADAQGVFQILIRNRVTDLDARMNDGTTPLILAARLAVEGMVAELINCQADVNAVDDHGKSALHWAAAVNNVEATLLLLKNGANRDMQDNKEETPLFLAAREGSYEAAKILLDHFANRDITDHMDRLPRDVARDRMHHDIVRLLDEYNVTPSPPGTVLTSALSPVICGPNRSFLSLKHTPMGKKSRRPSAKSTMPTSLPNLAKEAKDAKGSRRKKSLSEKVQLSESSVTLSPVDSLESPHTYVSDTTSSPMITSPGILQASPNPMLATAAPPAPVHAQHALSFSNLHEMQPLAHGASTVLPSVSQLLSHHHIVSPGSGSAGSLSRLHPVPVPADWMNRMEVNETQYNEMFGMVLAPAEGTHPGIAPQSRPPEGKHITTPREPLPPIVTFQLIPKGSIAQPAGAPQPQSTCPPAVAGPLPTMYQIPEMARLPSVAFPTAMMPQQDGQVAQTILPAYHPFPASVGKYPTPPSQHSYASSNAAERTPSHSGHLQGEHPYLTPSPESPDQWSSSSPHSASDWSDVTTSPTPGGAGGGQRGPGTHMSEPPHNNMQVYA
Pro-neuregulin-1, membrane-bound isoform (Homo sapiens), sequence (Q02297 whole entry, looked up, the tested form may be a part, canonical isoform): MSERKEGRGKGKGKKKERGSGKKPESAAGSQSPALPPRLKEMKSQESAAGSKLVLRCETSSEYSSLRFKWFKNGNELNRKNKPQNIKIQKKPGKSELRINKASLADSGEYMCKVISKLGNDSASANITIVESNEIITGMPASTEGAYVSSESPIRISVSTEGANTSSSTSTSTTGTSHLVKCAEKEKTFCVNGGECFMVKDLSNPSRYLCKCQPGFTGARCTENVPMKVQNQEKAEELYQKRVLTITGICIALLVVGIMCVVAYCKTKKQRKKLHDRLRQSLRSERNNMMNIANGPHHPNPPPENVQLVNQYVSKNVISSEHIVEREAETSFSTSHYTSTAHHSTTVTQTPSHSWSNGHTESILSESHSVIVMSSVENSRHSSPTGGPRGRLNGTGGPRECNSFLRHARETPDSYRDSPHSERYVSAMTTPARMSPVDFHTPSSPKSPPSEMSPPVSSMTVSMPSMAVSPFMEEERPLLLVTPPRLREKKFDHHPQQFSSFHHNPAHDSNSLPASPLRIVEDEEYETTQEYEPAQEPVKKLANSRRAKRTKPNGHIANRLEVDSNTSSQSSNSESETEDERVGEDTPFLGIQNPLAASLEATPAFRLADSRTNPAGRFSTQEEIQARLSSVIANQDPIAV

For the molecule `C=CCN1C(=O)[C@]2(O[C@H](CCn3cc([C@H](O)c4ccccc4)nn3)[C@@H]([Si](C)(C)c3ccc(OC)cc3)[C@@H]2C)c2ccccc21`, the composite z-score was 0.202 in test [1]; -0.602 in test [2]; -0.0894 in test [3]; -0.264 in test [4]; -0.439 in test [5]; 0.093 in test [6]. The composite z-score was -0.0113 in [7]; -0.366 in test [9]; -0.264 in test [10]; 0.267 in test [11]; 0.41 in [15]; -0.113 in test [17]. Also, the composite z-score in test [18] was -0.308; in test [19], 0.183; in test [20], -0.145. Also, the z-score in test [8] is -0.356 (inactive); in test [12], -1.25 (inactive); in [13], 0.0123 (inactive); in [14], -0.198 (inactive); in test [16] it was -0.68 (inactive).
Take `Cc1ccc([C@@H]2C[C@@H](Sc3ccccc3)[C@H](C(=O)O)CN2S(=O)(=O)c2ccc(C)cc2)cc1`: the composite z-score was -0.0057 in test [1]; 0.414 in [2]; 0.0512 in test [3]; 0.983 in test [4]; 1.59 in [5]; 1.57 in [6]. The composite z-score was found to be 1.35 in test [7]; 0.936 in test [9]; 0.0373 in [10]; 1.54 in [11]; 3.53 in test [15]; 0.141 in [17]. In addition, the composite z-score in test [18] amounted to 0.339; in test [19], 1.08; in [20], 0.0082. Also, the z-score in test [8] is -3.65 (inactive); in test [12], -0.337 (inactive); in [13], 0.565 (inactive); in test [14], -0.787 (inactive); in test [16], -0.773 (inactive).
As to `CCOC(=O)[C@H]1C/C=C/C[C@H](C(=O)OCC)C(=O)O[C@H]2[C@@H](OC)O[C@H](CO)[C@@H](OC(=O)c3c(OC)cccc3OC)[C@@H]2OC1=O`, the composite z-score in [1] was 1.03; in test [2], 0.321; in [3] it was -0.0275; in test [4], 0.259; in [5], 0.297; in test [6], 1.12. Further, the composite z-score was 1.02 in test [7]; 0.951 in [9]; 1.32 in [10]; 1.33 in [11]; 2.86 in test [15]; 0.573 in test [17]. In addition, the composite z-score in test [18] was 1.15; in test [19], 0.982; in [20] it was -0.0921. Also, the z-score in test [8] was 0.418 (inactive); in [12], 0.172 (inactive); in [13] it was -1.13 (inactive); in test [14], 3.72 (inactive); in test [16], -0.901 (inactive).
Take `CC(C)N1C(=O)c2ccccc2[C@](C)(C(=O)NCCN2CCOCC2)[C@@H]1c1ccc(CO)cc1`: the composite z-score is 0.755 in [1]; 0.779 in [2]; -0.104 in test [3]; -1.08 in test [4]; -0.879 in [5]; 1.76 in test [6]. For the same molecule, the composite z-score was 0.728 in test [7]; -0.527 in [9]; -0.306 in [10]; 1.2 in test [11]; 2.37 in test [15]; 0.0971 in [17]. Also, the values for the composite z-score in test [18], in test [19] and in test [20] were 0.495, 0.1 and -0.0152, respectively. Further, the z-score in [8] was 0.185 (inactive); in [12], 0.608 (inactive); in test [13] it was 0.516 (inactive); in [14], 0.511 (inactive); in test [16] it was -0.487 (inactive).
As to `CN(C)CCCC[C@@H]1NC(=O)[C@H]2C[C@@H](C(=O)NCCCCCCN)[C@@H](c3ccc(O)cc3)N2C1=O`, the composite z-score in test [1] worked out at 1.89; in [2], 1.03; in test [3] it was 0.128; in test [4] it was 0.935; in [5], 1.37; in [6], 1.79. Besides, the composite z-score was determined as 1.1 in test [7]; 1.52 in test [9]; 1.09 in test [10]; 1.57 in test [11]; 3.08 in [15]; 1.14 in test [17]. Besides, the composite z-score turned out to be 1.84 in test [18], 1.15 in test [19] and 0.566 in [20]. Also, the z-score was 0.511 (inactive) in test [8]; 0.307 (inactive) in test [12]; -0.235 (inactive) in [13]; -0.447 (inactive) in [14]; 0.278 (inactive) in [16].
In the case of `COc1cc(NN2C(C(O)c3ccco3)C=CC3C(=O)N(c4ccccc4)C(=O)C32)cc(OC)c1OC` (stereo not given), the composite z-score in test [1] is -0.178; in [2] it was -0.218; in test [3] it was -0.116; in test [4] it was 0.127; in [5] it was 0.723; in test [6], 1.18. Besides, the composite z-score is 1.21 in test [7]; 0.162 in test [9]; -0.0215 in [10]; 0.216 in test [11]; 2.41 in test [15]; -0.2 in test [17]. In addition, the composite z-score in test [18] was 0.0945; in [19], 0.703; in [20], -0.0688. The z-score was 0.889 (inactive) in [8]; 0.602 (inactive) in test [12]; 0.0991 (inactive) in [13]; -0.234 (inactive) in [14]; -1.18 (inactive) in test [16].
Consider `CC(C)N1C(=O)C[C@@](C(=O)NCC(F)(F)F)(c2ccc([N+](=O)[O-])cc2)[C@H]1c1ccc(CO)cc1`, for which the composite z-score was 0.27 in test [1]; 0.513 in [2]; -0.147 in test [3]; -0.336 in test [4]; -0.545 in test [5]; 0.769 in test [6]. In addition, the composite z-score in test [7] is 0.541; in [9], -0.531; in [10] it was -0.0994; in test [11], 1.55; in test [15], 3.32; in [17], -0.195. In addition, the composite z-score in [18] is 0.493; in [19], 0.356; in test [20], -0.0987. Further, the z-score is -0.468 (inactive) in test [8]; -0.804 (inactive) in test [12]; -1.63 (inactive) in test [13]; -1.63 (inactive) in test [14]; -0.29 (inactive) in [16].
For `CC(C)c1ccc(NN2C(C(O)c3ccc(B(O)O)cc3)C=CC3C(=O)N(c4ccccc4)C(=O)C32)cc1` (stereo not given), the composite z-score in test [1] was 0.842; in [2], 0.0275; in test [3], 0.185; in test [4], 1.13; in [5] it was 1.63; in [6], 1.19. The composite z-score amounted to 1.15 in [7]; 1.67 in [9]; 0.0722 in test [10]; 0.815 in test [11]; 2.99 in test [15]; 0.413 in test [17]. Further, the values for the composite z-score in test [18], in test [19] and in test [20] were -0.266, 1.11 and -0.0179, respectively. Besides, the z-score in test [8] is 0.87 (inactive); in test [12], 0.0686 (inactive); in test [13], -4.4 (inactive); in [14], 0.617 (inactive); in [16] it was -0.41 (inactive).
`O=C1NC(=O)C2C1C=CC(C(O)c1cccs1)N2Nc1ccc(Cl)cc1Cl` (stereo not given): the composite z-score in test [1] is 0.709; in test [2], -0.232; in test [3], -0.0647; in test [4] it was 0.0409; in test [5], -0.0246; in [6], 1.25. Further, the composite z-score in test [7] is 1.14; in test [9], 0.0983; in test [10] it was -0.191; in test [11], 0.407; in test [15], 2.37; in test [17] it was -0.0333. Further, the composite z-score in test [18] was -0.394; in [19], -0.23; in [20], -0.0476. The z-score in [8] was 0.224 (inactive); in [12], 1.01 (inactive); in [13], 0.186 (inactive); in test [14], 1.74 (inactive); in [16], -0.0056 (inactive).
